# Bioassay records from PubChem BioAssay.
# Compounds with a hit are over-represented: about 3.7% of the library has one in this group of screens.
# Rce1 inhib: blocks yeast Ras-converting enzyme; calls only; 0.27% of 290,000 active; yeast membranes, quenched prenylated peptide cleavage fluorescence; Q03530;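 active = fall in fluorescence gain of 50% or more versus controls, with final raw signal at or below 3038400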;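 note: plate controls were neutral control wells for no effect and wells lacking membranes for full effect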
# Target sequence (Q03530 whole entry, looked up): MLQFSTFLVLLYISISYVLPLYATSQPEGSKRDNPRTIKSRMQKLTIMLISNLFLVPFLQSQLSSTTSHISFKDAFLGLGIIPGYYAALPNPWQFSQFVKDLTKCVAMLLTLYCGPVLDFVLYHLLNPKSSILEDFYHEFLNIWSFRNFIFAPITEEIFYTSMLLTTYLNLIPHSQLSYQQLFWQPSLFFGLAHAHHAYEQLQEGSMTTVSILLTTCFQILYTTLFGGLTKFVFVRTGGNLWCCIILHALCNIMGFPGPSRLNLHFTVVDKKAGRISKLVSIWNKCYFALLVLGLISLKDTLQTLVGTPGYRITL
# tim23-1 inh: growth inhibitors of tim23-1 mutant yeast | S. cerevisiae tim23-1 growth, BacTiter-Glo luminescence, 24 h | inhibition, % at 20 µM | 1.3% of 330,000 active;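 active = growth inhibition of the mutant yeast at or above 50%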;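 note: temperature-sensitive mutant grown at 25 °C; plate controls were DMSO-treated mutant yeast for no effect and medium wells lacking yeast for full effect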
# tim10-1 inh: growth inhibitors of tim10-1 mutant yeast. S. cerevisiae tim10-1 ts strain growth, BacTiter-Glo, 24 h. inhibition, % at 20 µM. 2.2% of 330,000 active;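 active = inhibition of at least 40%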;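 note: mutant grown at 25 °C; 0% = DMSO wells with yeast and 100% = wells holding no yeast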
# PfHsp90 yeast 2: inhibits growth of yeast expressing Plasmodium falciparum Hsp90 | 0.32% of 310,000 active | inhibition, % at 9.4 µM | S. cerevisiae expressing PfHsp90, BacTiter-Glo ATP, 48 h; yeast lacking PDR1 and PDR3 efflux regulators;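 active = every replicate shows inhibition above about 80%, whatever the replicate mean, limit read from the data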;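 note: 0% = DMSO neutral controls and 100% = 20 µM radicicol positive controls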
# TIM10 inh: inhibits growth of TIM10 yeast strain | 1.4% of 330,000 active | inhibition, % at 10 µM | S. cerevisiae TIM10 strain growth, BacTiter-Glo luminescence, 24 h;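 active = inhibition of 40% or more at the single tested concentration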;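 note: wild-type TIM10 isogenic control strain grown at permissive 25 °C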
# TIM10 conf: confirmation of TIM10 yeast growth inhibitors. shares compounds with TIM10 inh. S. cerevisiae tim10 strain growth, BacTiter-Glo luminescence, 24 h. inhibition, % at 10 µM. 63% of 4,600 active;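 active = inhibition of yeast growth at or above a set limit in either of two replicates at 10 µM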;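 note: this counterscreen used the strain with wild-type TIM10; 0% = yeast with DMSO and 100% = medium wells lacking yeast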
# * = called active by the depositor; i = inactive; / = not tested or not shown.
SMILES,Rce1 inhib,tim23-1 inh,tim10-1 inh,PfHsp90 yeast 2,TIM10 inh,TIM10 conf
Cc1cc(C)cc(CC2CC(=O)N(c3ccc(Cl)cn3)C2=O)c1 (stereo not given),i,48.5,29.4,18.4,51.1*,23.0
Cc1ccc(S(=O)(=O)N2[C@@H](c3ccc(Br)cc3)C(C(=O)O)=CC[C@H]2c2cccs2)cc1,/,11.7,12.3,-22.2,95.5*,5.3
Cc1ccccc1-n1ncc2c1CC(C)(C)CC2NC(=O)CCN1CCCCC1=O (stereo not given),i,-5.5,-10.4,9.4,4.3,/
COc1c(/C=N/Nc2nc(N3CCCCC3)nc(N3CCCCC3)n2)cccc1[N+](=O)[O-],i,13.9,20.9,-26.0,8.1,/
Cc1cc(/C=N/n2cnnc2)c(C)n1-c1ccc(OCc2ccc(Cl)cc2)cc1,i,16.7,17.3,-11.4,20.9,/
Clc1nc(-c2ccccc2)cc(-c2ccc(Br)cc2)n1,i,29.8,37.7,-1.1,42.0*,33.2*
CCNS(=O)(=O)c1ccc(CCC(=O)NCc2ccc(C)cc2)cc1,i,0.2,7.9,-4.4,-5.3,/
Cc1ccc(-c2nc3cc(N)ccc3o2)cc1,i,25.1,36.4,1.5,40.9*,29.6*
C/C(=C\C=C\c1ccccc1)C(=O)c1c(C)cc(C)[nH]c1=O,i,22.4,22.6,6.6,-1.8,/
S=c1[nH]c(-c2ccccc2)cn1-c1ccccc1,i,46.2,36.2,-47.0,46.3*,48.9*
CCc1cc(-c2n[nH]c(=S)n2C(C)c2ccccc2)cs1 (stereo not given),i,39.6,26.0,/,41.4*,19.5
CCCCS(=O)(=O)N1CCCC(C(=O)Nc2ccc3c(c2)CCC3)C1 (stereo not given),i,-1.5,0.2,-2.2,5.7,/
Cc1cc(N)n(-c2ncnc3scc(-c4ccc(Cl)cc4)c23)n1,i,19.4,20.1,-5.8,19.6,/
CCOC(=O)Cc1c(Cl)c2ccccc2[nH]c1=O,i,-1.4,-7.1,2.8,-8.9,/
Cc1noc(C)c1COC(=O)CCCNC(=O)c1ccc(Cl)cc1,i,-12.3,-8.6,6.1,-20.7,/
COc1ccc(NC(=O)Nc2cc(C)ccc2OC)cc1,i,39.8,28.7,-0.9,26.5,/
Cc1ccccc1OCC(=O)N/N=C/c1cc2ccccc2nc1Cl,i,11.7,24.4,-15.4,35.7,/
Cc1cccc2sc(NC(=O)C3CC3)nc12,i,26.0,6.4,11.1,11.6,/
CC12CCC(C(=O)N(CSC(=S)N/N=C\c3ccccc3)C1=O)C2(C)C (stereo not given),i,5.2,36.1,-0.1,57.8*,50.4*
Nc1nc2nc(-c3ccccc3)cc(C(F)(F)F)c2s1,/,47.3,4.9,18.0,47.2*,39.5*
Cc1ccc(S(=O)(=O)N2CCOCC2)cc1NC(=O)Nc1ccc([N+](=O)[O-])cc1,/,0.1,-11.1,/,4.7,/
COC(C[C@H]1O[C@H]1C(=O)COCc1ccccc1)OC,i,-12.8,-7.4,10.9,4.0,/
CNc1nc(N)c([N+](=O)[O-])c(Nc2ccccc2OC)n1,i,32.8,27.0,-5.1,43.7*,52.2*
CCc1cccc(CC)c1NC(=S)NCc1ccc2c(c1)OCO2,i,36.8,38.6,-30.5,41.0*,0.5
CCC(C)(C)n1nnnc1C(c1ccncc1)N1CCC(Cc2ccccc2)CC1 (stereo not given),i,37.3,36.7,-30.4,39.3,/
SMILES,Rce1 inhib,tim23-1 inh,tim10-1 inh,PfHsp90 yeast 2,TIM10 inh,TIM10 conf
COc1ccc(CNC(=O)COc2ccc(Br)c(C)c2)cc1,i,11.0,3.6,-21.0,6.7,/
Cc1cc(C(=O)N/N=C/c2ccc([N+](=O)[O-])o2)c(C)o1,i,23.6,24.4,-11.3,41.1*,24.9
COc1ccc2cc3cc(C(=O)NCCCN4CCc5ccccc5C4)sc3nc2c1,i,12.7,7.9,-22.4,62.8*,54.3*
C=CCn1c(-c2cc(-c3ccccc3)sc2N)n[nH]c1=S,i,4.0,16.3,7.3,48.4*,30.1
CCOC(=O)c1sc(=NC(=O)c2cccs2)n(C)c1C,i,42.8,0.9,/,58.7*,46.4*
COc1ccc(Cn2c(=O)oc3ccc(C)cc32)cc1,/,17.7,-5.6,1.3,97.3*,4.7
O=c1oc2ccccc2c2c1nnn2CCO,i,9.0,5.0,3.4,7.8,/
